{"source": "PubChem BioAssay (NCATS)", "note": "“And” between values parts separate entries of the source, which are not always exact repeats. Identical values can stand only once. Inconclusive results are not listed. Unmarked numbers belong to inactive results. The source made the active and inactive calls. The call rests on the fitted dose curve; in most records, active means well fitted curve in the direction sought with a large enough effect; inconclusive means small, poorly fitted or top-dose-only effect, or another doubt; inactive means no such curve, though single readings can be large; an effect the other way counts as inactive or inconclusive. Potency means the concentration at half of the fitted maximal effect.", "data": [{"assay": "qHTS of pediatric cancer cell lines to identify multiple opportunities for drug repurposing: Confirmatory screen for NB1643 cells (AID 1347109); further: nearly all actives have a fitted effect of over 45% in size;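 on activity change, negative = cytotoxic: plate controls were DMSO for no effect and bortezomib for full effect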", "conditions": "NB1643 neuroblastoma cell viability; series mostly up to 45.9 µM; activity change, negative = cytotoxic: at the top concentration", "procedure,_shortened": "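Cells (500-1,000/well) rested 5 h, then received compounds for 48 h; metabolically active cells were measured by CellTiter-Glo luminescence. Final concentrations spanned up to 46 µM (MIPE, 11-point) or 0.59 nM-46 µM (NPC, 8-point) in primary screens, 11-point in follow-ups.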", "units": {"activity change, negative = cytotoxic": "%"}, "values": [{"smiles": "Nc1nc(=S)c2[nH]cnc2[nH]1", "Potency": "5.85 µM (active) and 4.14 µM (active)"}, {"smiles": "Nc1nc(N)c2nc(CNc3ccc(C(=O)NC(CCC(=O)O)C(=O)O)cc3)cnc2n1", "note": "(stereo unspecified)", "activity change, negative = cytotoxic": -2.35}, {"smiles": "COc1nc(N)nc2c1ncn2[C@@H]1O[C@H](CO)[C@@H](O)[C@@H]1O", "activity change, negative = cytotoxic": -18.9}, {"smiles": "Cn1nnc2c(C(N)=O)ncn2c1=O", "activity change, negative = cytotoxic": 2.16}, {"smiles": "CCc1c2c(nc3ccc(OC(=O)N4CCC(N5CCCCC5)CC4)cc13)-c1cc3c(c(=O)n1C2)COC(=O)[C@]3(O)CC", "Potency": "2.61 µM (active)"}, {"smiles": "Oc1c(Cl)cc(Cl)c2cccnc12", "Potency": "18.5 µM (active)"}, {"smiles": "COc1cc(NCc2ccc3nc(N)nc(N)c3c2C)cc(OC)c1OC", "Potency": "9.27 µM (active)"}, {"smiles": "COc1cc2nc(N3CCCN(C)CC3)nc(NC3CCN(Cc4ccccc4)CC3)c2cc1OC", "Potency": "20.8 µM (active)"}]}, {"assay": "qHTS of pediatric cancer cell lines to identify multiple opportunities for drug repurposing: Confirmatory screen for A673 cells (AID 1347110);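 further: cells exposed to compound for 48 h before the viability read; nearly all actives have a fitted effect of over 65% in size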;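 on activity change, negative = cytotoxicity: plate controls were DMSO neutral control for no effect and bortezomib positive control for full effect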", "conditions": "A673 Ewing sarcoma cell viability; series mostly up to 45.9 µM; activity change, negative = cytotoxicity: at the top concentration", "procedure,_shortened": "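Forty-eight-hour viability assay. Follow-up compounds ran at 11-point dilutions; positive control bortezomib at 2.3 uM final, neutral control DMSO.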", "units": {"activity change, negative = cytotoxicity": "%"}, "values": [{"smiles": "Nc1nc(=S)c2[nH]cnc2[nH]1", "Potency": "2.61 µM (active) and 1.65 µM (active)"}, {"smiles": "COC(=O)Nc1nc2ccc(C(=O)c3ccccc3)cc2[nH]1", "Potency": "1.04 µM (active)"}, {"smiles": "Nc1nc(N)nc(-c2cc(Cl)ccc2Cl)n1", "Potency": "26.9 µM (active)"}, {"smiles": "Nc1nc(N)c2nc(CNc3ccc(C(=O)NC(CCC(=O)O)C(=O)O)cc3)cnc2n1", "note": "(stereo unspecified)", "Potency": "1.04 µM (active)"}, {"smiles": "COc1nc(N)nc2c1ncn2[C@@H]1O[C@H](CO)[C@@H](O)[C@@H]1O", "Potency": "1.85 µM (active)"}, {"smiles": "Cn1nnc2c(C(N)=O)ncn2c1=O", "activity change, negative = cytotoxicity": 12.7}, {"smiles": "COC(=O)Nc1nc2ccc(Sc3ccccc3)cc2[nH]1", "Potency": "1.17 µM (active)"}, {"smiles": "CCc1c2c(nc3ccc(OC(=O)N4CCC(N5CCCCC5)CC4)cc13)-c1cc3c(c(=O)n1C2)COC(=O)[C@]3(O)CC", "Potency": "1.17 µM (active)"}, {"smiles": "Oc1c(Cl)cc(Cl)c2cccnc12", "Potency": "8.27 µM (active)"}, {"smiles": "CC1CC2C3CCC4=CC(=O)C=C[C@]4(C)[C@@]3(F)[C@@H](O)C[C@]2(C)[C@@]1(O)C(=O)CO", "note": "(stereo partly specified)", "Potency": "2.93 µM (active)"}, {"smiles": "CNNCc1ccc(C(=O)NC(C)C)cc1", "Potency": "10.4 µM (active)"}, {"smiles": "COc1cc(NCc2ccc3nc(N)nc(N)c3c2C)cc(OC)c1OC", "Potency": "3.29 µM (active)"}, {"smiles": "COc1cc2nc(N3CCCN(C)CC3)nc(NC3CCN(Cc4ccccc4)CC3)c2cc1OC", "Potency": "7.37 µM (active)"}]}]}
